# Of roughly 7,900 targets only a part is listed; those with a hit were picked by preference. About 0.6% of all pairs of compound and target were hits. A number with no mark means an inactive call.
# Columns and labels:
# Experiment in all cases: log2 fold change, soluble protein after heating vs DMSO (PISA); higher = thermal stabilisation; K562 cells, 10 uM, 30 min; active = over 0.2 and 3.5 SD of the protein, either way, in both replicates (recomputed)
# [1] = compound: C1=CC=C(C=C1)[C@H](COC2=CC3=C(C=C2)NC(=O)N3)NC(=O)C4=CC=CN(C4=O)CC5=CC(=C(C=C5)F)F
# In short: (§1)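 Quantification of soluble protein used TMTpro 16plex LC-MS/MS, with channel sums equalised. Samples were the supernatant after 21,000xg for 90 min of pooled aliquots from K562 cells (2×10^6 cells/mL) treated with 10 μM compound for 30 min, heated for 3 min over 48°C-58°C, and extracted in PBS with 0.5% NP-40 at 4°C. Values, from duplicates, describe thermal stability against control samples on a log2 fold-change scale.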
# [2] = compound: CC1=C(SC2=C1C(=N[C@H](C3=NN=C(N32)C)CC(=O)N)C4=CC=C(C=C4)Cl)C
# In short: as §1
# [3] = compound: CC1=C2C(=CC=C1)N=C(N(C2=O)C3=CC=CC=C3C)CN4C=NC5=C(N=CN=C54)N
# In short: as §1
# [4] = compound: Cc1sc2c(c1C)C(c1ccc(Cl)cc1)=N[C@@H](CC(=O)OC(C)(C)C)c1nnc(C)n1-2
# In short: as §1
# [5] = compound: c1ccc([C@@H]2C[C@H]2NC2CCNCC2)cc1
# In short: as §1
# Chain of UniProt Q12888 (Q12888 whole entry, looked up): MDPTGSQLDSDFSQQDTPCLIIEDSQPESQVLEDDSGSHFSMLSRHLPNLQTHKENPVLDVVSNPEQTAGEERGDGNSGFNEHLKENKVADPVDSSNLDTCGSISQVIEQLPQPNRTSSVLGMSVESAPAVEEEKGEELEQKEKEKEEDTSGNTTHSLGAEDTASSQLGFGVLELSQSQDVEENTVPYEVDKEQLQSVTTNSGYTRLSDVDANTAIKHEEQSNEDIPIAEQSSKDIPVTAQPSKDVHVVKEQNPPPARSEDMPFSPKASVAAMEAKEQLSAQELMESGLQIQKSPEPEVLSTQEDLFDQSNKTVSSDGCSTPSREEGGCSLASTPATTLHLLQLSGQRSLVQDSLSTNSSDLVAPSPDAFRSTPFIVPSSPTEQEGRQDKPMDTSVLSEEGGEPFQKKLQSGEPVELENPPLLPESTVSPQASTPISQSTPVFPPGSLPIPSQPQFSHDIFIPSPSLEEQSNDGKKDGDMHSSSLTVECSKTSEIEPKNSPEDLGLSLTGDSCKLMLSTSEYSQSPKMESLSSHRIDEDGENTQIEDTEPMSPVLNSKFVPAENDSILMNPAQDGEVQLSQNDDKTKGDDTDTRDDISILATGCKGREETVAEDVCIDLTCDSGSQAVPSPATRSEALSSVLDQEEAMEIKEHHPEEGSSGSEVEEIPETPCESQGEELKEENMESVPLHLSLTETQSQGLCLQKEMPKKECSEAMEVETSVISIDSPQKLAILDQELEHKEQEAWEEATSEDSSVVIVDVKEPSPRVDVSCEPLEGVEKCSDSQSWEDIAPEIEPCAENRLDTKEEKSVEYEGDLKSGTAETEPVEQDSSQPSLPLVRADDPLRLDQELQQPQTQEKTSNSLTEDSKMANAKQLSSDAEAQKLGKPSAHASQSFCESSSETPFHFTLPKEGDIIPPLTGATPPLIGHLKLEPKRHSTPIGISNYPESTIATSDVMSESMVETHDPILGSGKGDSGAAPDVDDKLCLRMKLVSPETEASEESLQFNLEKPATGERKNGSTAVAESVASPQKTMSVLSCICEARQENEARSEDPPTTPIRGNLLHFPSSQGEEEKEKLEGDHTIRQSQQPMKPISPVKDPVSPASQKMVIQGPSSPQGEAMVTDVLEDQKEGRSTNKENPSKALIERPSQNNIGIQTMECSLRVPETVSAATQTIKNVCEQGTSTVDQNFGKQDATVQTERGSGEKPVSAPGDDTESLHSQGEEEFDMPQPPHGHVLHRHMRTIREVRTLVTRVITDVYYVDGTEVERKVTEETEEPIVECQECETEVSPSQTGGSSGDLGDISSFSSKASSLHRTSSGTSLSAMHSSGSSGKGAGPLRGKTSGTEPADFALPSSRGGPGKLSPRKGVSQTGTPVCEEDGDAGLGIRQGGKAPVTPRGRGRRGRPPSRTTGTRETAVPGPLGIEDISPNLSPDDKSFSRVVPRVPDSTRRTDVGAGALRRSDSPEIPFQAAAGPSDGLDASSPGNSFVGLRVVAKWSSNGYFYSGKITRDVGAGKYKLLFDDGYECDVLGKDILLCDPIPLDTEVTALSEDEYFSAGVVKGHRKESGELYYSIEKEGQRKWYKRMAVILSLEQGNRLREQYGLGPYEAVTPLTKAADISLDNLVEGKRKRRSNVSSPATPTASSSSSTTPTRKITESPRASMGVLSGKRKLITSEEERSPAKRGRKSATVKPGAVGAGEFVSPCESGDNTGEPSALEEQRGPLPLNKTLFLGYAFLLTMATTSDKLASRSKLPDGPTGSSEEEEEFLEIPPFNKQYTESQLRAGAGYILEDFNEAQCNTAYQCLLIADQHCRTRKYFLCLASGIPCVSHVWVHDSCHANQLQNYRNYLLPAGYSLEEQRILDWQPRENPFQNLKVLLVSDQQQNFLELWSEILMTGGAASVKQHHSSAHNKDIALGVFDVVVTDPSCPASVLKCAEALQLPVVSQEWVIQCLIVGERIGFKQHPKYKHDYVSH
# Chain of UniProt Q6BDS2 (Q6BDS2 whole entry, looked up): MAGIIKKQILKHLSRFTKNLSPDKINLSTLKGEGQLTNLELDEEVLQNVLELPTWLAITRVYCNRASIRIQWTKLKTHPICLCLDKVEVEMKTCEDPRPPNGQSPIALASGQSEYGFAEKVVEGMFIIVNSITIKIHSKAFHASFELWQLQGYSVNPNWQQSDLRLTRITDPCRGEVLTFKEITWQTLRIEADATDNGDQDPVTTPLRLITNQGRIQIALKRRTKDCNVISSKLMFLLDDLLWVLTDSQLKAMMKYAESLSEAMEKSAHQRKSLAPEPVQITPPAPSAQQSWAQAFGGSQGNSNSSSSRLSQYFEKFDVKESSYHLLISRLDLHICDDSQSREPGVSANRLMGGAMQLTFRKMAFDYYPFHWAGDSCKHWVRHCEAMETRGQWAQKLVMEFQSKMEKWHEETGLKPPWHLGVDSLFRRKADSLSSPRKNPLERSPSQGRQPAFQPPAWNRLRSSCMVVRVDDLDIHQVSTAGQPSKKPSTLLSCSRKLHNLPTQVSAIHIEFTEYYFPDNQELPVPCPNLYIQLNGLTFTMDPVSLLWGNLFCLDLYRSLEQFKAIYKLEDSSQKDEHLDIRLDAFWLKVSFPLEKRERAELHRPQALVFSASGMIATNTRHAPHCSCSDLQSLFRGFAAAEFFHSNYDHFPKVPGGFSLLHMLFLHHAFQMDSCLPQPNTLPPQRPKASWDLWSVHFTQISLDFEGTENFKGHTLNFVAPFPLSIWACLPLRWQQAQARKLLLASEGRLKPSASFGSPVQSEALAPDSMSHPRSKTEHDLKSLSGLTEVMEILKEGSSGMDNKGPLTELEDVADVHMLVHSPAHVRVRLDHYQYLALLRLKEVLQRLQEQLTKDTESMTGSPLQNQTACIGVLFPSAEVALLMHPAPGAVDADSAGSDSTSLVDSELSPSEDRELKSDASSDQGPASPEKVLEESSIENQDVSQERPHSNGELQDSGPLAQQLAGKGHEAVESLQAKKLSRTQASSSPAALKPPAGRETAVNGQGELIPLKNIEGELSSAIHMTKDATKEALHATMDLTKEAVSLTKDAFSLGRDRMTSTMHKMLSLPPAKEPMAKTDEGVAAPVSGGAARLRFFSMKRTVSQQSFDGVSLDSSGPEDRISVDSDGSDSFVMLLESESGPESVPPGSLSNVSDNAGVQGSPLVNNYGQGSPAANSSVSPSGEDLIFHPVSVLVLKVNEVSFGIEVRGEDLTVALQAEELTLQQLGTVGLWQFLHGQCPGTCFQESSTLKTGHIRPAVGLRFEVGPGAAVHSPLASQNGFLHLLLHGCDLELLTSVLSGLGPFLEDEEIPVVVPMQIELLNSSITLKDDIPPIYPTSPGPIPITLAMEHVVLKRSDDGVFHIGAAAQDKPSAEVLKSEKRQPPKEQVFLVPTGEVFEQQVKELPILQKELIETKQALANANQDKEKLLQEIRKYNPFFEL
# Chain of UniProt Q969X6 (Q969X6 whole entry, looked up): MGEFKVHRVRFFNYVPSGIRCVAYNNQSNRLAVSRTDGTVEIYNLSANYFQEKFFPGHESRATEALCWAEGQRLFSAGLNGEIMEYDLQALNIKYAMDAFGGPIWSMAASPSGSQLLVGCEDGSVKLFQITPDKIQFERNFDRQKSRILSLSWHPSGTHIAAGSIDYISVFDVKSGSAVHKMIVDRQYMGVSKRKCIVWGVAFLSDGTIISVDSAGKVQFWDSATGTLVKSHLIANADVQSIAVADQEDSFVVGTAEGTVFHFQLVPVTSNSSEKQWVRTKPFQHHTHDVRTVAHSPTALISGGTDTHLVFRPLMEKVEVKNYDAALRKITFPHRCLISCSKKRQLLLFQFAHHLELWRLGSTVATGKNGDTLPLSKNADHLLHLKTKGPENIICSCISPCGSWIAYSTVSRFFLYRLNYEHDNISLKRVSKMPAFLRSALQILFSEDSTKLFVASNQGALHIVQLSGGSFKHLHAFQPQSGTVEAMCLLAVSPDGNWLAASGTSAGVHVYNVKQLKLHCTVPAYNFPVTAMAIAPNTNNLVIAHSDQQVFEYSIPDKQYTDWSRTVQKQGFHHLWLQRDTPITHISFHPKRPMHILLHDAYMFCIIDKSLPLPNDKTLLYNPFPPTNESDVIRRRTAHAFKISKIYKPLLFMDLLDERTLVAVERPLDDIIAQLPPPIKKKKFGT
# Chain of UniProt Q9NX01 (Q9NX01 whole entry, looked up): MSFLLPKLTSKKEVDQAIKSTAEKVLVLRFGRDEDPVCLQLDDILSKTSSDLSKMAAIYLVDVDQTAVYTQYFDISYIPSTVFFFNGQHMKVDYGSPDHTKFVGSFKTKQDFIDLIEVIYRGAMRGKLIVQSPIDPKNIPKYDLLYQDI
# Chain of UniProt Q99816 (Q99816 whole entry, looked up): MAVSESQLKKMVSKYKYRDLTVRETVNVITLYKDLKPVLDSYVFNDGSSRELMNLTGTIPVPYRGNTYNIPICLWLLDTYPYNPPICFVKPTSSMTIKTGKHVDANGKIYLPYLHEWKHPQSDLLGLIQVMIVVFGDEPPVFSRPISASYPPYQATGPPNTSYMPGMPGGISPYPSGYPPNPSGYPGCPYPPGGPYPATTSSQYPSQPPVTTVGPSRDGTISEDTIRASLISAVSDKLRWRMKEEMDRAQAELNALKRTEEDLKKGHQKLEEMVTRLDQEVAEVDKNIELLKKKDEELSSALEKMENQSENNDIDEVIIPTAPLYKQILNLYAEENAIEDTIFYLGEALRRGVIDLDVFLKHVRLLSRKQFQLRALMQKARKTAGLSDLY
# Chain of UniProt P68366 (P68366 whole entry, looked up): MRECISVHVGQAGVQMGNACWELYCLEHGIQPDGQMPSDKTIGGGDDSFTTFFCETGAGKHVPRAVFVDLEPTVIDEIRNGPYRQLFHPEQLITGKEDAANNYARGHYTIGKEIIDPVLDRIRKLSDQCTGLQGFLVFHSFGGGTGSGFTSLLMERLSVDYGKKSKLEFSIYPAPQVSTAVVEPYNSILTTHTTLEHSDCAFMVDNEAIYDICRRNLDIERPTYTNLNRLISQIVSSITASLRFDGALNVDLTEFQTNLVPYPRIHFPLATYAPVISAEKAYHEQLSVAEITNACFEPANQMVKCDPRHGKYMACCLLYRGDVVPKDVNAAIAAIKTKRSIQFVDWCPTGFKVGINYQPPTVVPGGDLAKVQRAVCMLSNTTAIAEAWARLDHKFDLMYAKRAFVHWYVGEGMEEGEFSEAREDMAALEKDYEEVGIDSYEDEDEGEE
Target,log2 fold change [1],log2 fold change [2],log2 fold change [3],log2 fold change [4],log2 fold change [5]
TOM1 isoform 2 (UniProt O60784),0.044,0.001,-0.074,0.046,0.008
WARS1 (UniProt G3V3P2),0.095,,,,
UBE2D1 (UniProt P51668),-0.053,-0.014,0.065,-0.081,-0.035
U2AF1 isoform 2 (UniProt Q01081),0.021,0.03,0.11,-0.02,0.035
VPS33A (UniProt Q96AX1),-0.039,0.053,0.147,0.059,-0.041
TMEM8A (UniProt Q9HCN3),0.017,0.038,-0.011,0.038,0.094
XPNPEP1 isoform 3 (UniProt Q9NQW7),-0.017,0.081,0.021,0.002,-0.029
TRMT10A (UniProt Q8TBZ6),-0.038,0.028,0.006,-0.033,-0.055
UXT isoform 2 (UniProt Q9UBK9),0.046,0.063,0.065,-0.005,-0.077
TMEM263 (UniProt Q8WUH6),-0.152,0.047,0.156,-0.072,-0.031
TXNRD1 (UniProt Q16881),-0.066,0.086,0.023,-0.031,-0.032
TMEM120A (UniProt Q9BXJ8),-0.126,0.056,0.012,-0.11,-0.049
USP48 (UniProt Q86UV5),0,,,,
UCHL5 (UniProt Q9Y5K5),-0.048,0.004,0.043,0.027,0.004
TOMM5 isoform 2 (UniProt Q8N4H5),0.034,0.047,-0.032,-0.029,0.005
TMEM214 (UniProt Q6NUQ4),0.023,0.044,0.005,-0.002,-0.024
WASH2P (UniProt Q6VEQ5),0.015,-0.015,0.026,0.041,0.027
TMEM219 (UniProt Q86XT9),0.066,-0.023,-0.172,0.016,-0.162
WDR4 isoform 3 (UniProt P57081),-0.18,,,,
VPS35L (UniProt Q7Z3J2),-0.046,-0.13,0.011,-0.024,0
UHRF1BP1 (UniProt Q6BDS2),-0.01,0.109,0.006,-0.001,-0.007
TRIM28 (UniProt Q13263),-0.029,0.029,0.017,-0.012,0.009
UBAP2L isoform 1 (UniProt Q14157),0.038,0.004,0.059,0.001,0.011
UBE2J1 (UniProt Q9Y385),-0.061,-0.011,0.05,-0.039,-0.068
TMEM177 (UniProt Q53S58),0.036,-0.01,-0.164,-0.001,-0.002
TSG101 (UniProt Q99816),0,0.032,0.074,-0.015,-0.016
TNPO1 (UniProt Q92973),-0.017,0.008,-0.012,-0.009,0.018
USP24 (UniProt Q9UPU5),0.114,0.02,0.105,-0.198,-0.033

Target,log2 fold change [1],log2 fold change [2],log2 fold change [3],log2 fold change [4],log2 fold change [5]
TXN2 (UniProt Q99757),0.027,0.144,0.039,-0.079,-0.067
WARS1 (UniProt G3V5U1),0.193,,,,
TMEM161A (UniProt Q9NX61),-0.055,0.017,0.098,-0.133,0.003
TUBAL3 (UniProt A6NHL2),-0.196,-0.012,0.096,-0.051,0.029
WDCP (UniProt Q9H6R7),0.013,0,-0.015,0.039,0.145
TRAPPC13 isoform 5 (UniProt A5PLN9),-0.055,0.154,0.08,-0.013,-0.017
TXNL4B (UniProt Q9NX01),0.1,0.068,-0.537 (active),-0.102,-0.12
UBA52 (UniProt P62987),0.088,-0.301,-0.569,0.265,0.193
TMEM189-UBE2V1 (UniProt I3L0A0),-0.047,0.02,0.102,-0.02,0.048
TXNIP (UniProt Q9H3M7),-0.011,0.148,-0.012,-0.039,-0.099
TMEM208 (UniProt Q9BTX3),-0.101,0.02,0.088,-0.14,0.031
VPS50 (UniProt Q96JG6),-0.039,0.055,0.022,-0.013,0.01
UTP4 (UniProt Q969X6),0.009,0.039,-0.044,0.004,-0.021
TNFAIP8 isoform 4 (UniProt O95379),-0.021,0.026,0.02,-0.042,-0.011
TPM2 (UniProt P07951),-0.041,-0.117,-0.195,-0.017,0.014
TMEM164 (UniProt Q5U3C3),-0.195,-0.047,0.257,-0.22,0.068
VPS33B (UniProt Q9H267),-0.102,0.021,0.03,0.008,-0.064
UBE3D (UniProt Q7Z6J8),0.034,0.057,0.001,-0.051,0.009
XIAP (UniProt P98170),0.05,0.003,0,0.048,0.002
VPS11 (UniProt Q9H270),-0.089,0.014,0.118,-0.001,-0.047
UBLCP1 (UniProt Q8WVY7),-0.066,0.067,0.066,-0.018,0.011
WAPL isoform 3 (UniProt Q7Z5K2),-0.116,0.021,0.138,-0.08,0.095
TNFRSF8 (UniProt P28908),0.012,0.053,0.036,-0.04,0.021
USP14 (UniProt P54578),-0.031,0.03,0.046,-0.028,-0.025
TP53BP1 isoform 2 (UniProt Q12888),-0.025,-0.016,0.025,0.001,0.032
WASHC5 (UniProt Q12768),0.034,0.042,0.09,0.003,-0.041
TUBA4A (UniProt P68366),-0.02,0.077,-0.03,-0.01,-0.076
